Assay [1] is described as follows: NCI Yeast Anticancer Drug Screen. Data for the rad50 strain (AID 155).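 Further: 0% = growth of vehicle-only cultures of the same strain.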 The conditions noted are these: S. cerevisiae rad50 strain growth inhibition, active compounds read high. In a few lines:
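Genetically altered yeast (DNA repair pathway); compound treatment; growth inhibition vs vehicle ctrl.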

The nature of assay [2]: NCI Yeast Anticancer Drug Screen. Data for the mec2-1 strain (AID 157). To be noted: S. cerevisiae mec2-1 strain, active compounds read high. A digest of the protocol: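 Vehicle-treated cultures served as reference for growth inhibition of compound-exposed mec2-1 yeast.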
A short description of assay [3]: NCI Yeast Anticancer Drug Screen. Data for the sgs1 mgt1 strain (AID 161).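 Further: 0% = growth of cultures given vehicle only.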 To be noted: S. cerevisiae sgs1 mgt1 strain, active compounds read high. In a few lines:
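Mutant yeast exposed to compound; growth scored against vehicle-only wells.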

The nature of assay [4]: NCI Yeast Anticancer Drug Screen. Data for the cln2 rad14 strain (AID 165).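 Further: 0% = growth equal to vehicle treated cultures.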 To be noted: S. cerevisiae cln2 rad14 strain, active compounds read high. A digest of the protocol: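 Each compound was tested on cln2 rad14 yeast. Inhibition of growth was calculated against vehicle-exposed controls.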
Assay [5] in a line: NCI Yeast Anticancer Drug Screen. Data for the bub3 strain (AID 167). To be noted: S. cerevisiae bub3 mutant strain, active compounds read high. A digest of the protocol: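 Yeast carrying a defined mutation is treated with each compound, and growth is compared with that of vehicle-exposed cells to give inhibition.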
Assay [6] is described as follows: NCI Yeast Anticancer Drug Screen. Data for the mlh1 rad18 strain (AID 175). The conditions noted are these: S. cerevisiae mlh1 rad18 strain growth inhibition, active compounds read high. In a few lines:
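Vehicle-treated cultures served as the reference for growth inhibition in a yeast strain carrying DNA damage repair alterations exposed to each compound.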

The mark [7] stands for this setting: at 5.0 µM (retest, dose inferred, filed as 0.5).
Where [8] appears, read: at 50.0 µM (retest, dose inferred, filed as 5.0).

The panel holds about 79,000 compounds, 15% with a hit somewhere; the sample as a whole holds those more often. A number with no mark means an inactive call. Calls of active or inactive are those of the source. No stated cut-off is given here; in the data, active means growth inhibition above about 70%; inactive means the rest.

As for `CCOc1ccc2c(c1)/C(=C\C=C\C1CC(C)C3CC(OCC)CCC3N1CC)CC(C)N2CC` (stereo not drawn), the growth inhibition in assay [1] (setting [7]) was -7%; in assay [1] (setting [8]) it was 85% (active); in assay [1] (at 50.0 µM), 28.6%; in assay [2] (setting [7]), -1%; in assay [2] (setting [8]) it was 88% (active); in assay [2] (at 50.0 µM) it was 88.2% (active). Moreover, the growth inhibition is -10% in assay [3] (setting [7]); 92% (active) in assay [3] (setting [8]); 33.9% in assay [3] (at 50.0 µM); 0% in assay [4] (setting [7]); 83% (active) in assay [4] (setting [8]); 83% (active) in assay [4] (at 50.0 µM). Besides, the growth inhibition in assay [5] (setting [7]) is 4%; in assay [5] (setting [8]), 82% (active); in assay [5] (at 50.0 µM), 83.7% (active); in assay [6] (setting [7]), 0%; in assay [6] (setting [8]), 86% (active); in assay [6] (at 50.0 µM) it was 81.5% (active).
On to `N#CC(=C1SCS1)[N+](=O)[O-]`, for which the growth inhibition in assay [1] (setting [7]) was 91% (active); in assay [1] (setting [8]) it was 99% (active); in assay [1] (at 50.0 µM), 91.1% (active); in assay [2] (setting [7]), 98% (active); in assay [2] (setting [8]), 100% (active); in assay [2] (at 50.0 µM) it was 92.4% (active). In addition, the growth inhibition was 98% (active) in assay [3] (setting [7]); 100% (active) in assay [3] (setting [8]); 92% (active) in assay [3] (at 50.0 µM); 31% in assay [4] (setting [7]); 99% (active) in assay [4] (setting [8]); 92.2% (active) in assay [4] (at 50.0 µM). Besides, the growth inhibition is 95% (active) in assay [5] (setting [7]); 99% (active) in assay [5] (setting [8]); 89.9% (active) in assay [5] (at 50.0 µM); 98% (active) in assay [6] (setting [7]); 99% (active) in assay [6] (setting [8]); 92.7% (active) in assay [6] (at 50.0 µM).
Take `Cc1ccc2c(c1)sc(-c1ccc(N(C)C)cc1)[n+]2C`: the growth inhibition in assay [1] (setting [7]) was 42%; in assay [1] (setting [8]), 92% (active); in assay [1] (at 50.0 µM), 90.7% (active); in assay [2] (setting [7]), 45%; in assay [2] (setting [8]) it was 96% (active); in assay [2] (at 50.0 µM) it was 91.8% (active). The growth inhibition in assay [3] (setting [7]) is 45%; in assay [3] (setting [8]) it was 98% (active); in assay [3] (at 50.0 µM), 91.8% (active); in assay [4] (setting [7]), 74% (active); in assay [4] (setting [8]), 98% (active); in assay [4] (at 50.0 µM), 89.1% (active). Further, the growth inhibition is 67% in assay [5] (setting [7]); 98% (active) in assay [5] (setting [8]); 90.8% (active) in assay [5] (at 50.0 µM); 24% in assay [6] (setting [7]); 86% (active) in assay [6] (setting [8]); 90.5% (active) in assay [6] (at 50.0 µM).
In the case of `C=C(C(N)=O)C(N)C(=O)O` (stereo not drawn), the growth inhibition is -5% in assay [1] (setting [7]); 9% in assay [1] (setting [8]); -20.1% in assay [1] (at 50.0 µM); 6% in assay [2] (setting [7]); -2% in assay [2] (setting [8]); 9.85% in assay [2] (at 50.0 µM). Also, the growth inhibition in assay [3] (setting [7]) was -1%; in assay [3] (setting [8]), 0%; in assay [3] (at 50.0 µM), 13.1%; in assay [4] (setting [7]), 9%; in assay [4] (setting [8]), 2%; in assay [4] (at 50.0 µM) it was -7.4%. The growth inhibition in assay [5] (setting [7]) is -16%; in assay [5] (setting [8]), -2%; in assay [5] (at 50.0 µM) it was 40.5%; in assay [6] (setting [7]) it was 11%; in assay [6] (setting [8]), 32%; in assay [6] (at 50.0 µM), 7.45%.
For the compound `CC(C)c1ccc(C(=O)OC2CCCC2)cc1`, the growth inhibition is 8% in assay [1] (setting [7]); 98% (active) in assay [1] (setting [8]); 96.5% (active) in assay [1] (at 50.0 µM); 9% in assay [2] (setting [7]); 100% (active) in assay [2] (setting [8]); 99.2% (active) in assay [2] (at 50.0 µM). The growth inhibition was 9% in assay [3] (setting [7]); 99% (active) in assay [3] (setting [8]); 54.6% in assay [3] (at 50.0 µM); 6% in assay [4] (setting [7]); 99% (active) in assay [4] (setting [8]); 94.3% (active) in assay [4] (at 50.0 µM). Moreover, the growth inhibition in assay [5] (setting [7]) was 4%; in assay [5] (setting [8]) it was 99% (active); in assay [5] (at 50.0 µM) it was 53%; in assay [6] (setting [7]), 4%; in assay [6] (setting [8]) it was 99% (active); in assay [6] (at 50.0 µM), 93.3% (active).
Take `COc1ccc2c(c1)c(CC(=O)O)c(C)n2C(=O)c1ccc(Cl)cc1`: the growth inhibition in assay [1] (setting [7]) was -1%; in assay [1] (setting [8]), 37%; in assay [1] (at 50.0 µM) it was 82.2% (active); in assay [2] (setting [7]), 1%; in assay [2] (setting [8]) it was 57%; in assay [2] (at 50.0 µM) it was 48.2%. Moreover, the growth inhibition in assay [3] (setting [7]) is 2%; in assay [3] (setting [8]) it was 54%; in assay [3] (at 50.0 µM), 88.7% (active); in assay [4] (setting [7]), 1%; in assay [4] (setting [8]), 32%; in assay [4] (at 50.0 µM), 80.7% (active). Further, the growth inhibition is 1% in assay [5] (setting [7]); 30% in assay [5] (setting [8]); 51.1% in assay [5] (at 50.0 µM); -1% in assay [6] (setting [7]); 39% in assay [6] (setting [8]); 72% (active) in assay [6] (at 50.0 µM).

The values above are taken from PubChem BioAssay (NCI).
